D2 antag = antagonists of human D2 dopamine receptor; inhibition, % at 10 µM; HEK293 TREx D2 cells, calcium flux, dopamine EC80; 2% of 340,000 active; in the data active = inhibition above about 30%; inactive = below that, where a call was filed
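In this primary screen, negative modulation is detected by tracking calcium flux after an EC80 dopamine challenge in inducible HEK293 T-REx D2 cells preexposed to test compound for 180 s.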
D2 PAM-1 = positive allosteric modulators of human D2 dopamine receptor. HEK293 T-REx D2, calcium flux, EC20 dopamine potentiation. potentiation, % at 10 µM. 0.34% of 340,000 active. AID 485347;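 active = potentiation over 3 SD above the plate norm, cut at about 30% in these data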
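Primary screen. Calcium kinetics in induced HEK293 T-REx D2 cells: compound pre-addition 180 s, EC20 dopamine, 180 s more.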
D2 ag-1 = agonists of human D2 dopamine receptor (beta-arrestin). DiscoveRx PathHunter D2 beta-arrestin, luminescence, 90 min; 100% = 57 uM dopamine signal. activation, % (no concentration beside the values). 0.084% of 360,000 active; in the data active = activation above about 40%; inconclusive = between about 15% and that limit
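Agonist mode: compounds alone added to overnight-plated D2 PathHunter cells for 90 min at 37 C, with 57 uM final dopamine (EC100) defining full response. Beta-arrestin recruitment detected by chemiluminescent reagent, read after 1 h at ambient temperature.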
D2 PAM-2 = positive allosteric modulators of human D2 dopamine receptor | DiscoveRx D2 beta-arrestin cells, luminescence, 90 min; 100% = 57 uM dopamine signal | potentiation, % (concentration not given with the values) | 0.23% of 360,000 active; in the data active = potentiation above about 50%; inconclusive = mostly about 30% to 49%
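D2 cells co-treated with compound plus 50 nM dopamine (EC20) for 90 min at 37 deg C to detect potentiation. Beta-arrestin recruitment was read as enzyme-fragment luminescence after 1 h at ambient temperature. Full response was set by 57 uM dopamine.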
D2 ag-2 = D2 dopamine receptor (human) agonism | P14416 | HEK293 T-REx D2 cells, calcium flux agonist mode | activation, % at 2 µM | 0.53% of 340,000 active;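 active = activation over 3 SD above normal in the single-dose calcium agonist read, cut at about 30% in these data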
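Tetracycline-induced HEK293 Trex cells with D2 receptor force-coupled to calcium signaling, plated overnight at 30 C and loaded with no-wash calcium dye. Calcium flux read kinetically for 180 s after compound addition; responses flag agonists.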
D3 arrestin ag = D3 receptor agonism confirmed, beta-arrestin readout. Potency, µM (titrated, usually from 76.9 µM), actives largely listed as activators. 4% of 2,300 active. shares compounds with D2 ag-2. DiscoveRx D3 beta-arrestin cells, luminescence, 90 min. AID 720506; also: nearly all actives have a fitted effect of over 70% in size
Target sequence (P35462 whole entry, looked up): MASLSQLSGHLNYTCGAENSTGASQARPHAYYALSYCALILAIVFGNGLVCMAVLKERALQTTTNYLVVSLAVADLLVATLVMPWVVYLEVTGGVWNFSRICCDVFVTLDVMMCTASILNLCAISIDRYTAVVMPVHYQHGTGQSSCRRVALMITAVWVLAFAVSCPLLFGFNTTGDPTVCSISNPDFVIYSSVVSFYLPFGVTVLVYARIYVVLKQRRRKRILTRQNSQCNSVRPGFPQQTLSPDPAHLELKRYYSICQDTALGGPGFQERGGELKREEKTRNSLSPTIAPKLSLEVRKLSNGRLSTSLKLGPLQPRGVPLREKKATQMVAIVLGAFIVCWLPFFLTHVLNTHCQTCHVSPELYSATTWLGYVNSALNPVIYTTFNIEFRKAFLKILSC
D2 ag-3 = D2 receptor agonism, beta-arrestin counterscreen; 5.9% of 2,300 active; Potency, µM (doses to about 76.9 µM), usual class: activators; DiscoveRx PathHunter D2 beta-arrestin, luminescence, 90 min; response scale: percent relative to full dopamine signal; shares compounds with D2 ag-2; AID 720507; also: nearly all actives have a fitted effect of over 70% in size
Large screens that a line does not name were inactive (follow-up assays come after a bar, where shown). Only some compounds are listed: those with a hit (about 2.4% of all), similar ones and a draw of the others. Unless noted, calls follow the shape of the dose curve; as a rule, active = well fitted activation curve with a large enough effect; inconclusive = small, poorly fitted or top-dose-only effect; inactive = flat fitted curve, though single readings scatter.

CCCn1c(N2CCN(C(=O)Nc3ccc(Cl)cc3)CC2)nc2ccccc21	D2 ag-1 inconclusive (no result: D2 antag, D2 PAM-1, D2 ag-2) | D3 arrestin ag inactive | D2 ag-3 inconclusive
Cc1cc(Cl)ccc1NC(=S)N(CCCN1CCOCC1)Cc1cccs1	none
CC(C)(C)OC(=O)N1CCC(CNC(=O)c2ccc(F)cc2)CC1	D2 ag-2 32 | D3 arrestin ag inactive | D2 ag-3 inactive
CCCCCN(C(=O)CCC(=O)OCC(=O)c1cccc(OC)c1)c1c(N)n(CCCC)c(=O)[nH]c1=O	none
O=C(NCC(=O)N1CCN(C(=O)c2ccccc2)CC1)c1ccccc1	none
O=C(NCCN1CCN(c2ccccc2)CC1)C1CCN(S(=O)(=O)c2cccs2)CC1	D2 ag-1 inconclusive (no result: D2 antag, D2 PAM-1, D2 ag-2) | D3 arrestin ag inconclusive | D2 ag-3 inconclusive
COc1cc(C(=O)O/N=C2/C=C(C)C(=O)C=C2C)cc(OC)c1OC	D2 ag-1 inconclusive
CCCCN(C)C(=O)C1CCN(CCCc2ccccc2)CC1	none | D3 arrestin ag inactive | D2 ag-3 inactive
CCOC(=O)C1(CC2CC2)CCN(Cc2cnc(N(C)C)s2)CC1	D2 antag 68, D2 ag-2 75 | D3 arrestin ag inactive | D2 ag-3 inactive
c1ccc(CN2CCN(CCOCCOc3cccc4ccccc34)CC2)cc1	none
Cc1c(C)n(C)c2ccc(C(=O)NCCCN3CCN(c4ccccc4F)CC3)cc12	D2 antag 98, D2 ag-2 67 | D3 arrestin ag inactive | D2 ag-3 inactive
Cc1cc(C)cc(NC(=O)Nc2ccc(-n3ccc(C(F)(F)F)n3)cc2)c1	none
CC1=C(C(=O)OC2CCCCC2)C(c2cccnc2)n2nnnc2N1 (stereo unspecified)	D2 ag-2 61.0 | D3 arrestin ag inactive | D2 ag-3 inactive
O=C(CN1CCc2ccccc2C1)NC1CCCC1	none | D3 arrestin ag inactive | D2 ag-3 inactive
CNC(=O)c1cccc(-n2c(C)nc3cccnc32)c1C	none (no result: D2 antag, D2 ag-1, D2 PAM-2)
Nc1nc(CN2CCN(c3ccccc3F)CC2)nc(Nc2ccccc2)n1	D2 antag 47, D2 ag-2 60 | D3 arrestin ag inactive | D2 ag-3 inactive
Cc1cccc(N2CCN(Cc3cn(C)nc3-c3ccccc3F)CC2)n1	D2 antag 30, D2 ag-1 inconclusive, D2 ag-2 51 | D3 arrestin ag inactive | D2 ag-3 inactive
CN(C)c1ccc(/C=N/N2CCN(c3ccccn3)CC2)cc1	D2 ag-1 inconclusive, D2 ag-2 45 | D3 arrestin ag inactive | D2 ag-3 inactive
COc1cc2[nH]c(=O)n(CCC(=O)NCCCN3CCN(c4ccccc4F)CC3)c(=O)c2cc1OC	D2 antag 96, D2 ag-2 51 | D3 arrestin ag inconclusive | D2 ag-3 inactive
O=C(Nc1ccccc1C(=O)O)c1cccc(NC(=O)c2ccco2)c1	none (no result: D2 antag, D2 PAM-1, D2 ag-2)
CCOc1ccc(NC(=O)NCCN2CCN(c3ccccc3F)CC2)cc1	D2 antag 78.8, D2 ag-1 inconclusive, D2 ag-2 77.2 | D3 arrestin ag inconclusive | D2 ag-3 inconclusive
c1ccc(CCN2CN(CCCN3CCOCC3)c3nc4ccccc4n3C2)cc1	D2 ag-2 55.7 | D3 arrestin ag inactive | D2 ag-3 inactive
OCC[C@H]1C[C@@H](O)[C@H](O)[C@@]2(Cc3ccccc3CO2)O1	none | D3 arrestin ag inactive | D2 ag-3 inactive
Cc1cc(C)cc(C(=O)N2CC(=O)Nc3ccccc32)c1	none
CCOC(=O)Cn1c(=O)cc(C)c2c(C)nn(-c3cccc(F)c3)c21	none (no result: D2 antag, D2 ag-1, D2 PAM-2, D2 ag-2)
CCCCn1c(N)c(N(CCOC)C(=O)c2nn(CC)c(=O)c3ccccc23)c(=O)[nH]c1=O	none (no result: D2 antag)
CC(C)C(C(=O)N1CCN(C(=O)OC(C)(C)C)CC1)n1cc(-c2cn([C@@H](C)C(=O)N3CCN(C(=O)OC(C)(C)C)CC3)nn2)nn1 (stereo partly specified)	none (no result: D2 ag-1, D2 PAM-2)
CCN(CC)CCSc1nnc2c3cc(F)ccc3n(Cc3ccccc3)c2n1	none
CN1CCc2c(sc(NC(=O)Cc3ccccc3)c2C#N)C1	D2 antag 69.5, D2 ag-2 78.3 | D3 arrestin ag inactive | D2 ag-3 inconclusive
Cc1c(N=c2scc(-c3ccccc3)n2C)c(=O)n(-c2ccccc2)n1C	D2 antag 75.5, D2 ag-1 inconclusive, D2 ag-2 66.1 | D3 arrestin ag inactive | D2 ag-3 inconclusive
CCOc1ccc(Nc2nc(N)nc(CN3CCN(c4ccccc4F)CC3)n2)cc1	D2 antag 33, D2 ag-2 48 | D3 arrestin ag inactive | D2 ag-3 inconclusive
CC(=O)c1ccc(OC(C)C(=O)OCC(=O)NCCc2ccccc2)cc1 (stereo unspecified)	none | D3 arrestin ag inactive | D2 ag-3 inactive
COCCN(C(=O)c1ccc(COc2ccccc2)o1)c1c(N)n(CC(C)C)c(=O)[nH]c1=O	none | D3 arrestin ag inactive | D2 ag-3 inactive
Cn1ccnc1SCC(=O)Nc1ccc([N+](=O)[O-])cn1	none
CCCNC(=O)N1CCN(S(=O)(=O)c2ccc3c(ccn3C)c2)CC1	none (no result: D2 antag, D2 ag-1, D2 PAM-2)
O=C(O)/C=C/c1ccc([N+](=O)[O-])o1	none
O=C(O)CCSc1ccc([N+](=O)[O-])cc1[N+](=O)[O-]	none (no result: D2 antag, D2 ag-2) | D3 arrestin ag inconclusive | D2 ag-3 inactive
OC(COc1ccc(Cl)c2ccccc12)CN1CCN(c2ccccn2)CC1 (stereo unspecified)	D2 antag 35, D2 ag-2 54 | D3 arrestin ag 14µM | D2 ag-3 inconclusive
O=[N+]([O-])c1cccnc1N1CCN(Cc2ccc3c(c2)OCO3)CC1	D2 antag 92, D2 ag-1 44, D2 ag-2 89 | D3 arrestin ag inactive | D2 ag-3 inconclusive
Cc1ccc(S(=O)(=O)N2CCN(CCOc3ccccc3)CC2)cc1	D2 ag-2 50 | D3 arrestin ag inactive | D2 ag-3 inactive
O/C(=C\c1nc2ccccc2[nH]1)c1cccs1	none
Nc1cccc(O)c1	none | D3 arrestin ag inactive | D2 ag-3 inactive
COc1ccc(OCC(=O)Nc2ccc3c(c2)nc(CN2CCN(C(C)=O)CC2)n3C)cc1	none
Cc1ccc(CN2CCN(CCCc3ccccc3)CC2CCO)cc1 (stereo unspecified)	D2 antag 49, D2 ag-2 53 | D3 arrestin ag inactive | D2 ag-3 inactive
Cc1ccc2[nH]c(=O)c3cc(C(=O)N(C)Cc4ccco4)sc3c2c1	D2 ag-2 82 | D3 arrestin ag inactive | D2 ag-3 inactive
O=C(N/N=C/c1ccc(N2CCOCC2)s1)c1ccccc1Cl	none

From PubChem
